A short description of assay [1]: qHTS for Inhibitors of the Functional Ribonucleoprotein Complex (vRNP) of Lassa (LASV) Arenavirus: LASV Primary Screen - GLuc reporter signal (AID 1347082; calls by dose curve; tested in HEK293 reporter line; note: nearly all actives have a fitted effect of over 60% in size).
Assay [2] can be described thus: qHTS for Inhibitors of the Functional Ribonucleoprotein Complex (vRNP) of Lassa (LASV) Arenavirus: Viability assay - alamar blue signal for LASV Primary Screen (AID 1347083; calls by dose curve; tested in HEK293 reporter line; note: nearly all actives have a fitted effect of over 80% in size; note: potency is the fitted concentration of half-maximal effect).
A short description of assay [3]: qHTS for Inhibitors of the Functional Ribonucleoprotein Complex (vRNP) of Lymphocytic Choriomeningitis Arenaviruses (LCMV): Viability assay - alamar blue signal for LCMV Primary Screen (AID 1347085; calls by dose curve; tested in HEK293 reporter line; note: nearly all actives have a fitted effect of over 80% in size).
Assay [4] deals with Nucleoprotein (Lymphocytic choriomeningitis virus (strain Armstrong)) (UniProt P09992). Put plainly: qHTS for Inhibitors of the Functional Ribonucleoprotein Complex (vRNP) of Lymphocytic Choriomeningitis Arenaviruses (LCMV): LCMV Primary Screen - GLuc reporter signal (AID 1347086; calls by dose curve; note: nearly all actives have a fitted effect of over 70% in size).
Assay [5] relates to CRL-7250. Put plainly: qHTS assay to identify novel small-molecules to repurpose for Merkel cell carcinoma treatment (AID 1296009). Note: nearly all actives have a fitted effect of over 60% in size. The settings on record: MCC and control cell lines, CellTiter-Glo viability, 72 h; series mostly up to 92 µM. The method in brief:
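Cell viability measured by CellTiter-Glo following 72 hr compound treatment at 37 degree celsius, with NPC and MIPE libraries tested in 8- and 11-point concentration series.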

The structures appear in SMILES notation. Results filed as inconclusive are left out. Unmarked numbers belong to inactive results. Calls of active or inactive are those of the source. Unless noted, calls come from the whole dose curve; as a rule, active = well fitted inhibition curve with a large enough effect; inconclusive = small, poorly fitted or top-dose-only effect; inactive = flat fitted curve, though single readings scatter.

Nucleoprotein (Lymphocytic choriomeningitis virus (strain Armstrong)), sequence (P09992 whole entry, looked up): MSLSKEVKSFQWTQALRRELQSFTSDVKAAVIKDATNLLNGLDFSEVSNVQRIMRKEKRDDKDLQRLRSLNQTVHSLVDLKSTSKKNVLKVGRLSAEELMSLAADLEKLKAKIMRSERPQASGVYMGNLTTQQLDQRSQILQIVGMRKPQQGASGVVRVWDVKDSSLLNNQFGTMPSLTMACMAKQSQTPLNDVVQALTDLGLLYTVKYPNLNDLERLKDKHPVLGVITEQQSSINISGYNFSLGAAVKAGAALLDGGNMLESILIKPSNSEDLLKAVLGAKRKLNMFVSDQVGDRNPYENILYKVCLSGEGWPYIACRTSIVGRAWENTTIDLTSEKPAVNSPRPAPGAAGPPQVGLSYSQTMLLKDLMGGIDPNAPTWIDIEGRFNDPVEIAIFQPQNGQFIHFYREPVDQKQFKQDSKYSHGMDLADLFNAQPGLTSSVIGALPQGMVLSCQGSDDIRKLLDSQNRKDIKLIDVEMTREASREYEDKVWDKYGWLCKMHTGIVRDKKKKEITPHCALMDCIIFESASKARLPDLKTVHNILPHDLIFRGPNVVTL

Regarding `COc1cc([C@H]2Oc3cc([C@H]4Oc5cc(O)cc(O)c5C(=O)[C@H]4O)ccc3O[C@H]2CO)ccc1O`, the Potency entry in assay [1], in assay [2], in assay [3], in assay [4] and in assay [5] was “inactive” each time.

Turning to `CC(C)(O)[C@H]1CC[C@@](C)([C@H]2[C@@H](O)C[C@@]3(C)[C@@H]4C[C@H](O[C@@H]5O[C@H](CO)[C@@H](O)[C@H](O)[C@@H]5O)[C@H]5C(C)(C)[C@@H](O[C@@H]6OC[C@@H](O)[C@H](O)[C@@H]6O)CC[C@@]56C[C@@]46CC[C@]23C)O1`, the Potency entry in assay [1], in assay [2], in assay [3], in assay [4] and in assay [5] was “inactive” throughout.

In the case of `O=C(C[C@@H]1CC=CCCC(=O)O[C@H](c2ccccc2)CNC1=O)NCc1ccc(Cl)cc1`, the Potency entry in assay [1], in assay [2], in assay [3], in assay [4] and in assay [5] was “inactive” each time.

As for `NC1CCC(Nc2nc(Nc3ccc(C(=O)N4CCCCC4)cc3)c3ncn(-c4cccc(F)c4)c3n2)CC1` (stereo not given), the Potency result in assay [1], in assay [2], in assay [3], in assay [4] and in assay [5] was “inactive” each time.

Consider `COc1c(O)cc2c(c1O)[C@@H]1O[C@H](CO)[C@@H](O)[C@H](O)[C@H]1OC2=O`, for which the Potency result in assay [1], in assay [2], in assay [3], in assay [4] and in assay [5] was “inactive” throughout.

With `CC(=O)C1=C(O)C=C2Oc3c(C(C)=O)c(O)c(C)c(O)c3C2(C)C1=O` (stereo not given), the Potency entry in assay [1], in assay [2], in assay [3], in assay [4] and in assay [5] was “inactive” each time.

As to `COC(=O)[C@@H]1[C@H]2C[C@@H]3c4[nH]c5ccccc5c4CCN3C[C@@H]2CC[C@@H]1O`, the Potency result in assay [1], in assay [2], in assay [3], in assay [4] and in assay [5] was “inactive” each time.

With `C=C[C@@H]1CN2CCC1C[C@@H]2C(O)c1ccnc2ccc(OC)cc12` (stereo not given in full), the Potency entry in assay [1], in assay [2], in assay [3], in assay [4] and in assay [5] was “inactive” each time.

On to `CON=C(C(=O)N[C@@H]1C(=O)N2C(C(=O)OCOC(=O)C(C)(C)C)=C(C=Cc3scnc3C)CS[C@H]12)c1csc(N)n1`, for which the Potency entry in assay [1], in assay [2], in assay [3], in assay [4] and in assay [5] was “inactive” each time.

For `COc1cc(/C=C/C(=O)OC2CC3CCC2(C)C3(C)C)ccc1O` (stereo not given), the Potency entry in assay [1], in assay [2], in assay [3], in assay [4] and in assay [5] was “inactive” throughout.

Turning to `O=C1Nc2ccc(I)cc2C1=Cc1cc(Br)c(O)c(Br)c1`, the Potency result in assay [1], in assay [2], in assay [3], in assay [4] and in assay [5] was “inactive” throughout.

Consider `CC1(C)[C@H]2CC[C@]3(C)[C@@H](C(=O)C=C4[C@@H]5C[C@@](C)(C(=O)O)CC[C@]5(C)CC[C@]43C)[C@@]2(C)CC[C@@H]1O`, for which the Potency result in assay [1], in assay [2], in assay [3], in assay [4] and in assay [5] was “inactive” in each case.

As to `CN(C)c1ccccc1CN1CCCN(Cc2ccccc2N(C)C)C1c1ccncc1`, the Potency result in assay [1], in assay [2] and in assay [5] was “inactive” each time.

For the compound `O=C(O)C1=NC(C(=O)O)CC(C=CN2c3cc(O)c(OC4OC(CO)C(O)C(O)C4O)cc3CC2C(=O)O)=C1` (stereo not given), the Potency result in assay [1], in assay [2], in assay [3], in assay [4] and in assay [5] was “inactive” throughout.

With `CC(C)(Cc1ccc2ccccc2c1)NC[C@@H](O)COc1cccc(Cl)c1C#N`, the Potency entry in assay [1], in assay [2], in assay [3], in assay [4] and in assay [5] was “inactive” each time.

Turning to `CC(=O)O[C@]1(C(C)=O)CC[C@H]2[C@@H]3C=C(C)C4=CC(=O)CC[C@]4(C)[C@@H]3CC[C@@]21C`, the Potency result in assay [1], in assay [2], in assay [3], in assay [4] and in assay [5] was “inactive” throughout.

In the case of `CCNC(=O)Nc1ccc2ncc(Nc3ccc(C)cc3)nc2n1`, the Potency result in assay [1] and in assay [5] was “inactive” in each case. Further, in assay [2], the Potency was 2170 nM (active).

On to `NC(=O)NN=Cc1ccc([N+](=O)[O-])o1`, for which the Potency entry in assay [1], in assay [2], in assay [3], in assay [4] and in assay [5] was “inactive” in each case.

In the case of `C=CC1=C(C(=O)O)N2C(=O)[C@@H](NC(=O)C(=NO)c3csc(N)n3)[C@H]2SC1`, the Potency entry in assay [1], in assay [2], in assay [3], in assay [4] and in assay [5] was “inactive” in each case.

As for `O=C(NCc1ccccc1)[C@H](Cc1ccccc1)NC(=O)[C@@H]1O[C@@H]1C(=O)NCCc1ccc(O)cc1`, the Potency entry in assay [1], in assay [2], in assay [3] and in assay [5] was “inactive” throughout.

On to `Clc1cccc(-n2nnnc2NCc2ccccc2Oc2ccccn2)c1Cl`, for which the Potency entry in assay [1], in assay [2], in assay [3], in assay [4] and in assay [5] was “inactive” throughout.

With `CNC[C@@H](O)[C@@H](O)[C@H](O)[C@H](O)CO`, the Potency result in assay [1], in assay [2], in assay [3], in assay [4] and in assay [5] was “inactive” each time.

As for `OC[C@H]1O[C@@H](Oc2cc(O)cc(C=Cc3ccc(O)cc3)c2)[C@H](O)[C@@H](O)[C@H]1O`, the Potency entry in assay [1], in assay [2], in assay [3], in assay [4] and in assay [5] was “inactive” throughout.

For the origin of these results see PubChem BioAssay (NCATS).
